The values below come from PubChem BioAssay.

Structures are written as SMILES.

This assay concerns Inhibin beta A chain (activin A). Kind of assay: INHBA (activin A) binders on microarrays, primary screen, biochemical, small-molecule microarray, 635 nm fluorescence scan (AID 1107).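 Also: mouse activin A protein probed at 4.33 µg/mL on printed slides; score merges bound-protein fluorescence near 667 nm with spot signal-to-noise.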 To be noted: small-molecule microarray binding, higher = more signal.
`O=C1OCCC=C[C@H]2OC34C=CCN(c5ccc6ccccc6c5)C(=O)[C@H]3N(CCCCCCO)C(=O)[C@@H]4C12` (stereo not given in full) had a composite z-score of 0.56.

In the case of `COc1ccc([Si](C)(C)[C@H]2[C@H](CC(=O)N(CCO)Cc3ccccc3)O[C@@]3(C(=O)N(Cc4cccc(N5C(=O)c6cccc7cccc5c67)c4)c4ccccc43)[C@@H]2C)cc1`, the composite z-score was 0.9. The same measure for `C=CCC(OC(C)=O)[C@@H]1[C@@H](N(Cc2cc3ccccc3o2)C(=O)c2cccc3ccccc23)c2cc(OCCCO)ccc2N1C(=O)Cc1ccc(OC)cc1` (stereo not given in full): 1.2. Next, `COC(=O)[C@@]1(Cc2ccc(OC)cc2)[C@H]2c3cc(C(=O)N4CCCC4)n(CCc4ccccn4)c3C[C@H]2CN1C(=O)c1ccccc1`: 0.845. `C=CCN1C(=O)[C@]2(Cc3ccccc31)N=C(c1ccc(OCCCO)cc1)O[C@@H]2c1ccccc1`: the composite z-score amounted to 1.27. `CCCC[C@H]1OB(O)C[C@H]2C1=C(C)Cn1c(=O)n(-c3ccccc3)c(=O)n12` had a composite z-score of 0.255. Compound `CCN(CC)c1ccc(N2CC=CC34O[C@@H]5C=CCOC(=O)[C@@H]5[C@H]3C(=O)N(CCCCCO)[C@@H]4C2=O)cc1` (stereo not given in full) yielded a composite z-score of 1.1.

In the case of `C#C[C@H]1Oc2ccccc2S(=O)(=O)N2CCC[C@@H]12`, the composite z-score is 1.74. Next, `O=C1C[C@@](C(=O)O)(c2ccc([N+](=O)[O-])cc2)[C@@H](c2ccc(CO)cc2I)N1CC12CC3CC(CC(C3)C1)C2`: 0.723; `CCOC(=O)N1C(c2ccc(OCCCO)cc2)=NC(C(=O)OC)N1C(=O)OCC` (stereo not given): -0.298.
